We go through 94 sequences from the supplement of paper PMC12636033.

± gives the standard deviation of the averaged measurements. The full ranking holds about 33,000 sequences; the median of “E-score (rank enrichment, -0.5 to 0.5)” is about -0.0075, and the highest 2% start at about 0.23. Many of the other results were omitted from the sample, so the highest values are more common in it than they were.

The assay relates to WT Max(13-93) synthetic (M65Nle). Nature of the assay: PBM 8-mer E-score (E-score (rank enrichment, -0.5 to 0.5)); higher = stronger preferential binding. How it is done:
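Protein binding microarray (universal PBM chip covering all 10-mers in fixed probe flanks) with chemically synthesized human Max(13-93) bHLH-LZ analogs (not full-length Max) bearing noncanonical residues (hArg, Tha, Aib, Nle at 65) and aromatic Cys staples. Read-out per 8-mer (and its reverse complement): E-score (rank-based enrichment, -0.5 to 0.5) and Z-score of median probe intensity.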
On to AGTAAAAA, for which the “PBM 8-mer E-score” value turned out to be 0.207 ± 0.023. Consider GACACCGC, for which the “PBM 8-mer E-score” value was determined as -0.206 ± 0.08.

For ATCATTTG, the “PBM 8-mer E-score” value is 0.0683 ± 0.013. For the sequence AACCCAAG, the “PBM 8-mer E-score” value is 0.00894 ± 0.087. For AAGGCTCC the value was -0.199 ± 0.056; for CACTATAA, -0.0318 ± 0.027; for ATGTGTTG, 0.247 ± 0.035. For GAACATGC, the “PBM 8-mer E-score” value came to 0.164 ± 0.015. Regarding CATGCTAG, the “PBM 8-mer E-score” value was 0.241 ± 0.034. For AAATTACG the value was 0.0856 ± 0.02. Consider CATGCGTA, for which the “PBM 8-mer E-score” value turned out to be 0.346 ± 0.038.

As for CTCGTTCC, the “PBM 8-mer E-score” value came out at -0.0941 ± 0.0052.

Consider ATACAAAT, for which the “PBM 8-mer E-score” value came to 0.249 ± 0.035. As for CACATATA, the “PBM 8-mer E-score” value stood at 0.301 ± 0.098. Consider CCGTGTCA, for which the “PBM 8-mer E-score” value is 0.0378 ± 0.022.

Take CCAGAATA: the “PBM 8-mer E-score” value came to -0.0319 ± 0.024. Turning to GGCGACTA, the “PBM 8-mer E-score” value was -0.0354 ± 0.12. AGGACAAT: the “PBM 8-mer E-score” value amounted to 0.183 ± 0.045.

For CAGGCCCC, the “PBM 8-mer E-score” value was -0.0835 ± 0.04. Take AAACTACC: the “PBM 8-mer E-score” value is 0.0484 ± 0.067. Consider AACTTGCA, for which the “PBM 8-mer E-score” value was 0.193 ± 0.046. On to ACCTCCCA, for which the “PBM 8-mer E-score” value is 0.00978 ± 0.14.

Take CAAGTGGG: the “PBM 8-mer E-score” value turned out to be 0.0824 ± 0.037. Consider CCTACAGA, for which the “PBM 8-mer E-score” value is -0.0418 ± 0.11. With CGCTAAGC, the “PBM 8-mer E-score” value was determined as -0.187 ± 0.092. As to ACATGAGA, the “PBM 8-mer E-score” value stood at 0.146 ± 0.056. Consider CACGTGGA, for which the “PBM 8-mer E-score” value was 0.4856 ± 0.0019. In the case of CCAGTGAA, the “PBM 8-mer E-score” value stood at -0.0413 ± 0.11.

Regarding ATATTCAT, the “PBM 8-mer E-score” value is 0.218 ± 0.056. As for TATAATAA, the “PBM 8-mer E-score” value was determined as 0.2203 ± 0.00023. With AGATGTAA, the “PBM 8-mer E-score” value is 0.114 ± 0.043. Turning to ATGTATGC, the “PBM 8-mer E-score” value turned out to be 0.166 ± 0.0091. In the case of GCGTGACC, the “PBM 8-mer E-score” value is 0.075 ± 0.14. Turning to AATTCCCC, the “PBM 8-mer E-score” value was found to be 0.0165 ± 0.05. Regarding ATAACTAC, the “PBM 8-mer E-score” value was 0.239 ± 0.077. Regarding AGGCGAAG, the “PBM 8-mer E-score” value was -0.078 ± 0.072. Turning to ATTTAATA, the “PBM 8-mer E-score” value was found to be 0.23 ± 0.013. Regarding GTTAGAGA, the “PBM 8-mer E-score” value was -0.0703 ± 0.011.

As to CAGCGGGA, the “PBM 8-mer E-score” value is -0.165 ± 0.016.

As for CACGCGTC, the “PBM 8-mer E-score” value came out at 0.266 ± 0.016. For CCGACCAG the value was -0.175 ± 0.0087.

Turning to ATGACACA, the “PBM 8-mer E-score” value is 0.236 ± 0.042. Turning to GACGAACA, the “PBM 8-mer E-score” value was 0.0177 ± 0.055. On to AATGCAGG, for which the “PBM 8-mer E-score” value was 0.087 ± 0.07. As for GTTGTAGA, the “PBM 8-mer E-score” value is -0.101 ± 0.093.

On to AACACATG, for which the “PBM 8-mer E-score” value is 0.368 ± 0.0069. As for CTAATCCC, the “PBM 8-mer E-score” value was 0.144 ± 0.024.

For the sequence TCACATGA, the “PBM 8-mer E-score” value is 0.229 ± 0.011. Consider AATATGAC, for which the “PBM 8-mer E-score” value was found to be 0.201 ± 0.057. On to CAAGTAGC, for which the “PBM 8-mer E-score” value was -0.0222 ± 0.13. As to CACATGGG, the “PBM 8-mer E-score” value was 0.276 ± 0.0049. AAGGCGTC: the “PBM 8-mer E-score” value amounted to -0.0911 ± 0.022. In the case of TGCCAGAA it was -0.0686 ± 0.042; in that of TCAAACCA, 0.172 ± 0.063. With ATGTGCGG, the “PBM 8-mer E-score” value stood at 0.0139 ± 0.1.

CTCTAATC: the “PBM 8-mer E-score” value was -0.0502 ± 0.086. Regarding CGACCGTA, the “PBM 8-mer E-score” value worked out at -0.107 ± 0.19.

Regarding AAACCCAG, the “PBM 8-mer E-score” value was found to be -0.00534 ± 0.0017. In the case of ATCCACAT, the “PBM 8-mer E-score” value was 0.287 ± 0.022.

GACAACGC: the “PBM 8-mer E-score” value turned out to be 0.1 ± 0.061. As for CCCTGGCG, the “PBM 8-mer E-score” value stood at -0.198 ± 0.061. For GCGACGAC, the “PBM 8-mer E-score” value was -0.0631 ± 0.081. Regarding ACAAATGG, the “PBM 8-mer E-score” value is 0.196 ± 0.099. For GGTGGAAA the value was 0.0407 ± 0.064; for CGTGTCAA, 0.0498 ± 0.015. In the case of CCTGATGA, the “PBM 8-mer E-score” value was determined as -0.114 ± 0.085.

With CTGATCCC, the “PBM 8-mer E-score” value was -0.00057 ± 0.1. Regarding CTCAACAC, the “PBM 8-mer E-score” value is 0.202 ± 0.084. Take TTATTAAA: the “PBM 8-mer E-score” value was 0.131 ± 0.26. For AATGATAC, the “PBM 8-mer E-score” value was 0.2224 ± 0.00047. In the case of AAGAACGA, the “PBM 8-mer E-score” value is 0.129 ± 0.018.

Consider TGTTTTAA, for which the “PBM 8-mer E-score” value is 0.115 ± 0.0028. As for ATTTTCTA, the “PBM 8-mer E-score” value amounted to 0.24 ± 0.019. Regarding CAGCGAGA, the “PBM 8-mer E-score” value is -0.174 ± 0.013. In the case of GTCTCTAA, the “PBM 8-mer E-score” value was -0.108 ± 0.17. As for AAAGTATA, the “PBM 8-mer E-score” value was 0.282 ± 0.045.

On to AAATCGCT, for which the “PBM 8-mer E-score” value was -0.0979 ± 0.047. In the case of GACATGCA, the “PBM 8-mer E-score” value was 0.144 ± 0.07.

On to ACGCATGC, for which the “PBM 8-mer E-score” value was 0.281 ± 0.04. For CAAAATAA, the “PBM 8-mer E-score” value was found to be 0.239 ± 0.012.

GGTGGCAC: the “PBM 8-mer E-score” value is -0.131 ± 0.071. For ACATATAG, the “PBM 8-mer E-score” value worked out at 0.0953 ± 0.059. For AAGACGAC the value was 0.0772 ± 0.12; for ACAATGCC, 0.0109 ± 0.11. GATATACA: the “PBM 8-mer E-score” value was determined as 0.08271 ± 0.00014. Turning to ACGGGGTC, the “PBM 8-mer E-score” value is -0.061 ± 0.014. For ATTATTAA, the “PBM 8-mer E-score” value was 0.172 ± 0.066.

For the sequence CACGCGTA, the “PBM 8-mer E-score” value was 0.165 ± 0.036.

Take CTCCTAAC: the “PBM 8-mer E-score” value turned out to be 0.24 ± 0.12. For the sequence ATCACACC, the “PBM 8-mer E-score” value was 0.0527 ± 0.072. As to CTATGTAA, the “PBM 8-mer E-score” value stood at -0.0284 ± 0.05.

As to AAGTACAA, the “PBM 8-mer E-score” value is 0.225 ± 0.15. As to CGATTATC, the “PBM 8-mer E-score” value was -0.178 ± 0.066.

CTTAATTA: the “PBM 8-mer E-score” value is 0.0675 ± 0.075.
